Data as given in PubChem BioAssay (NCATS).
Results filed as inconclusive are left out. The source made the active and inactive calls. Calls follow the shape of the dose curve; as a rule, active = well fitted inhibition curve with a large enough effect; inconclusive = small, poorly fitted or top-dose-only effect; inactive = no such curve, though single readings can be large or run the other way.

biological target: Cytochrome P450 3A4 (Homo sapiens) (UniProt P08684); assay: qHTS Assay for Inhibitors and Substrates of Cytochrome P450 3A4 (AID 884); details: recombinant CYP3A4, Luciferin-PPXE luminescence; series mostly up to 57.1 µM; also: nearly all actives have a fitted effect of over 50% in size
Sequence (P08684 whole entry, looked up): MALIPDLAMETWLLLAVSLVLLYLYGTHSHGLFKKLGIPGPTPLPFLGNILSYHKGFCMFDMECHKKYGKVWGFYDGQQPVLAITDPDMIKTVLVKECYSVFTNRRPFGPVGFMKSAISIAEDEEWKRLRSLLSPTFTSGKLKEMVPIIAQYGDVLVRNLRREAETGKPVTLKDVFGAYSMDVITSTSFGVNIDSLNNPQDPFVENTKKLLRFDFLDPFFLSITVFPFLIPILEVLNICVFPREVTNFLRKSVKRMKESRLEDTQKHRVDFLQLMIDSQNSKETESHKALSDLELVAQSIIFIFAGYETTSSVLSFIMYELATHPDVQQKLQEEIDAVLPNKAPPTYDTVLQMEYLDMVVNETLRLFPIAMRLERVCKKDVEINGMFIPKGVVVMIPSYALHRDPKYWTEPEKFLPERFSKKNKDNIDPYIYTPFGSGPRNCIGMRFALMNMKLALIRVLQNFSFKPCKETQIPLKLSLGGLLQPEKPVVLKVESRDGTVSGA
Summary of the method: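 20 nM human CYP3A4 with 25 uM Luciferin-PPXE (at KM) in 200 mM KPO4, preincubated 10 min with compound; NADPH regeneration started a 60 min RT reaction. Luciferin detected by luminescence, normalized to 57 uM ketoconazole as full inhibition.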
Potency is read from the fitted curve at half-maximal effect.

Potency, active:
FC(F)(F)c1ccc(C2[C@H]3CN(CC4CCCCC4)[C@H](c4ccccc4)C34CC2(c2cccnc2)C4)cc1 (some centres undefined) 15.8 µM, CCC1=C2CC[C@H]3C(=O)N(c4ccccc4)C(=O)[C@H]3[C@H]2[C@@]2(Cc3ccccc3)C(=NCc3ccccc3)OC(=O)N2C1=O 5.01 µM, CCC1=C(OC(=O)N(CC)CC)N2C(=O)OC(=NCCc3c[nH]c4ccccc34)[C@]2(Cc2ccccc2)[C@H]2C1=CC[C@H]1C(=O)N(C)C(=O)[C@H]12 1.26 µM, COC(=O)[C@@H]1C[C@@H]2CC[C@@H](O)C[C@@H]2N1CC1CCCCC1 12.6 µM, CN1C[C@@H]2C(c3ccc(C(F)(F)F)cc3)C3(c4cccnc4)CC2(C3)[C@H]1c1ccccc1 (some centres undefined) 7.94 µM, CCC1=C(OC(=O)N(CC)CC)N2C(=O)OC(=NCC(=O)OC)[C@]2(Cc2ccccc2)[C@H]2C1=CC[C@H]1C(=O)N(c3ccccc3)C(=O)[C@H]12 3.16 µM, COc1cccc([C@H]2Oc3ccc(OC)cc3/C(=N\OC[C@@H](O)[C@@H]3O[C@@H]4OC(C)(C)O[C@@H]4[C@H]3O)[C@@H]2O)c1 3.98 µM, COC(=O)c1ccc(C23CC4(C2)[C@H](CN(Cc2cccnc2)[C@@H]4c2ccccc2)C3c2ccc(C(F)(F)F)cc2)cc1 (some centres undefined) 5.01 µM, O=C(N/N=C1/C[C@@H](O)[C@@H](O)[C@@H]2[C@@H]3C(=O)N(Cc4ccc5c(c4)OCO5)C(=O)[C@H]3CC[C@@H]12)OCc1ccccc1 1.26 µM, O=C(O)c1sccc1S(=O)(=O)Nc1ccccc1N1CCCCC1 15.8 µM, CCC1=C(OC(=O)N(CC)CC)N2C(=O)OC(=NCCc3c[nH]c4ccccc34)[C@]2(Cc2ccccc2)[C@H]2C1=CC[C@H]1C(=O)N(CC(=O)OC)C(=O)[C@H]12 2.51 µM, CCC1=C(OC(=O)N(CC)CC)N2C(=O)OC(=NCCOC)[C@]2(Cc2ccccc2)[C@H]2C1=CC[C@H]1C(=O)NC(=O)[C@H]12 6.31 µM, CCC1=C(OC(=O)N(CC)CC)N2C(=O)OC(=NCc3ccccc3)[C@]2(C)[C@H]2C1=CC[C@H]1C(=O)N(c3ccccc3)C(=O)[C@H]12 2.51 µM, C=CC[C@@H]1C=C[C@@H](O/N=C\[C@@H](OC)[C@H](C)/C=C\CC(=O)OC)[C@@H](CO)O1 3.16 µM, COC(=O)[C@@H]1C[C@@H]2CC[C@@H](O)C[C@@H]2N1Cc1ccc(OC)cc1 15.8 µM, C/C(CCN1CCCc2nc(C)c(C)cc21)=N\O[C@@H](C)CN1CCCCc2nc(C)c(C)cc21 3.98 µM, CCCNC(=O)OC[C@@H]1O[C@H](CCO/N=C(\C)CCN2CCc3nc(CC)c(CC)cc3C2)C=C[C@@H]1Oc1ccc(OC)cc1 3.98 µM, CCC1=C2CC[C@H]3C(=O)N(C)C(=O)[C@H]3[C@H]2[C@@]2(Cc3ccccc3)C(=NCCc3c[nH]c4ccccc34)OC(=O)N2C1=O 1.26 µM, Cc1ccc(S(=O)(=O)N[C@H]2COC(=O)C/C=C\[C@H](C)[C@@H](NS(=O)(=O)c3ccc(C)cc3)COC(=O)C/C=C\[C@@H]2C)cc1 3.98 µM, FC(F)(F)c1ccc(CN2C[C@@H]3C(c4ccc(Cl)nc4)C4(c5cccnc5)CC3(C4)[C@H]2c2ccccc2)cc1 (some centres undefined) 15.8 µM, C/C(CCN1CCCc2nc(C)c(C)cc21)=N\OC[C@@H](O)COCc1ccco1 3.98 µM, CC(C)(C)N1C(=O)[C@H]2[C@H]3[C@H](O)[C@H](O)C/C(=N/OC[C@@H](O)COCc4ccco4)[C@@H]3CC[C@@H]2C1=O 5.01 µM, COC(=O)C/C=C\[C@@H](C)[C@@H](/C=N\OCC[C@H]1C=C[C@H](OC(C)=O)[C@@H](COC(C)=O)O1)NS(=O)(=O)c1ccc(C)cc1 3.98 µM, CCC1=C(OC(=O)N(CC)CC)N2C(=O)OC(=NCC(=O)OC)[C@]2(Cc2ccccc2)[C@H]2C1=CC[C@H]1C(=O)N(CC(=O)OC)C(=O)[C@H]12 5.01 µM, Clc1ccc(C2[C@H]3CN(Cc4cccnc4)[C@H](c4ccccc4)C34CC2(c2ccccc2)C4)cn1 (some centres undefined) 2 µM, CCC1=C(OC(=O)N(CC)CC)N2C(=O)OC(=NCC3CC3)[C@]2(C)[C@H]2C1=CC[C@H]1C(=O)N(CC)C(=O)[C@H]12 3.98 µM, Cc1ccc(S(=O)(=O)N[C@H]2COC(=O)C/C=C\[C@@H](C)[C@H](NS(=O)(=O)c3ccc(C)cc3)COC(=O)C/C=C\[C@H]2C)cc1 3.16 µM, COCCN=C1OC(=O)N2C(=O)C3=C4C(C[C@H]5C(=O)N(CC(=O)OC)C(=O)[C@H]5[C@H]4[C@@]12Cc1ccccc1)[C@H]1C(=O)N(CC(=O)OC)C(=O)[C@H]1[C@H]3C (some centres undefined) 15.8 µM, C/C(CCN1CCCc2nc(C)c(C)cc21)=N\O[C@@H](C)c1cn([C@H](CO)Cc2ccccc2)nn1 2 µM
